Potency and affinity values are given separately.

For one assay, the system named is Staphylococcus aureus. The conditions noted are these: Concentration 32 ug.mL-1; ASSAY_TEST Inhibition of Bacterial Growth; detection method Absorption (OD600); MEDIA CAMHB; plate type 384well; NBS; CORNING #3640; time 18 hr.
The subject of a further assay is Escherichia coli. The conditions noted are these: Concentration 32 ug.mL-1; ASSAY_TEST Inhibition of Bacterial Growth; detection method Absorption (OD600); MEDIA CAMHB; plate type 384well; NBS; CORNING #3640; time 18 hr.

With `O=[N+]([O-])c1ccc(-c2ccccc2Nc2ccccc2)cc1`, the Inhibition (commonly the drop in the measured response relative to a control, in per cent) is -5.74% with Staphylococcus aureus and 3.34% with Escherichia coli.

On to `O=[N+]([O-])c1ccc(-c2cccc3c2[nH]c2ccccc23)cc1`, for which the figures for the Inhibition with Staphylococcus aureus and with Escherichia coli were 21.52% and 3.84%, respectively.

Turning to `O=[N+]([O-])c1ccc(-c2ccccc2Nc2ccccc2)cc1C(F)(F)F`, the figures for the Inhibition in the assay on Staphylococcus aureus and in the assay on Escherichia coli were 23.3% and 4.01%, respectively.

Regarding `COc1ccc(Nc2ccccc2-c2ccc([N+](=O)[O-])cc2)cc1`, the Inhibition with Staphylococcus aureus is given as 17.68%; in the assay on Escherichia coli, -1.45%.

As for `Cc1cccc(C)c1Nc1ccccc1-c1ccccc1[N+](=O)[O-]`, the Inhibition with Staphylococcus aureus is recorded as 57.09%; in the assay on Escherichia coli, 4.01%.

As for `Cc1cc(C)c(Nc2ccccc2-c2ccc([N+](=O)[O-])cc2)c(C)c1`, the Inhibition with Staphylococcus aureus is -5.17%; in the assay on Escherichia coli, 1.23%.

Turning to `COc1cc([N+](=O)[O-])ccc1-c1ccccc1Nc1ccccc1`, the Inhibition with Staphylococcus aureus is given as 23.48%; in the assay with Escherichia coli, -2.88%.

For the compound `CN(c1ccccc1)c1ccccc1-c1ccc([N+](=O)[O-])cc1`, the Inhibition with Staphylococcus aureus is 9.33%; with Escherichia coli, -0.45%.

Take `O=[N+]([O-])c1cc(Cl)c(-c2ccccc2Nc2ccccc2)c(Cl)c1`: the Inhibition in the assay with Staphylococcus aureus is 19.61%; in the assay on Escherichia coli, -7.56%.

As to `COc1cccc(Nc2ccccc2)c1-c1ccc([N+](=O)[O-])cc1`, the results for the Inhibition in the assay on Staphylococcus aureus and with Escherichia coli were 23.81% and 7.82%, respectively.

Consider `Clc1cc(Br)cc(Cl)c1-c1ccccc1Nc1ccccc1`, for which the Inhibition in the assay with Staphylococcus aureus was 22.27%; with Escherichia coli, -3.79%.

Consider `Cc1ccccc1Nc1ccccc1-c1ccc([N+](=O)[O-])cc1`, for which the Inhibition is 21.4% in the assay on Staphylococcus aureus and -4.33% with Escherichia coli.

As to `O=[N+]([O-])c1ccc(-c2ccccc2N(Cc2ccccc2)c2ccccc2)cc1`, the Inhibition in the assay on Staphylococcus aureus worked out at 20.79%; with Escherichia coli, 4.24%.

(Values after ChEMBL document CHEMBL4513137, “CO-ADD screening of University of Manchester (UK) compounds”.)
